Laboratory results from PubChem BioAssay AID652062 (Broad Institute, 2013).
In all, about 1,400 compounds went through this assay and about 1,100 (79%) were called active.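 Rule for the calls: active = fitted half-maximal concentration of a falling signal no higher than twice the top valid dose in every test run; inconclusive = runs disagree, or flat partial inhibition, or poor fit; inactive = every run inactive: flat, wrong direction, or potency beyond limit.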 So high a share suggests a set chosen from earlier hits. The list is a sample of the results. Measured potencies and affinities stand elsewhere.

assay: inhibitors of clade B AD8 Env fusion, dose response, cell-based, cherry-pick (AID 652062); conditions: HeLa-AD8 Env / CEM-CCR5 cell fusion, luciferase; at 35 µM (top of the series) unless noted

Compared with COc1cccc(S(=O)(=O)N[C@H]2CC[C@H](CC(=O)NCc3ccncc3)O[C@@H]2CO)c1, CCS(=O)(=O)N[C@H]1CC[C@@H](CC(=O)NCc2ccc(Cl)cc2)O[C@@H]1CO is higher in activity change, negative = inhibition: 30.8% for the first, 46.4% for the second.

Going from Cc1ccc2c(c1)C(=C(C#N)C#N)CCN2 to Cc1ccc2c(c1)c1c3n2CCN(CC(N)=O)C3CCC1 (stereo not drawn), the activity change, negative = inhibition falls from 85.1% to 38.7%.

First: C[C@H]1CN([C@@H](C)CO)S(=O)(=O)c2ccc(-c3ccc(F)cc3)cc2O[C@H]1CN(C)Cc1cccc(F)c1
Second: C[C@H]1CN([C@@H](C)CO)S(=O)(=O)c2ccc(-c3cccc(C#N)c3)cc2O[C@H]1CN(C)Cc1cccc(F)c1
The activity change, negative = inhibition of the first is lower: -95% for the first, 4.15% for the second.

Compared with C[C@@H]1CN([C@H](C)CO)S(=O)(=O)c2ccc(-c3ccccc3)cc2O[C@@H]1CN(C)Cc1ccccc1, C[C@@H]1CN([C@@H](C)CO)S(=O)(=O)c2ccc(-c3ccccc3)cc2O[C@H]1CN(C)S(C)(=O)=O is higher in activity change, negative = inhibition: -17.9% for the first, 54.4% for the second.

Going from COc1cc(-c2cc(OC)c(O)c(OC)c2)cc(OC)c1O to C=CCOc1c(Br)cc(CNc2ccc(NC(=O)C(C)C)c(OC)c2)cc1OC, the activity change, negative = inhibition rises from 27.9% to 129%.

Going from CCc1nc(N2CCCCC2C)c2oc3ccccc3c2n1 (stereo not drawn) to CCc1nc(N2CCCCC2)c2oc3ccccc3c2n1, the activity change, negative = inhibition falls from 131% to 16.4%.

First: C=CCN1C(=S)CC(c2ccccc2)=Nc2ccccc21
Second: CN1CCc2ccccc2Cc2[nH]c3ccccc3c2CC1
The activity change, negative = inhibition of the first is higher: 1.53% for the first, -17.8% for the second.

Going from C[C@@H]1CN([C@@H](C)CO)S(=O)(=O)c2ccc(C3=CCCC3)cc2O[C@@H]1CN(C)C(=O)C1CCOCC1 to CC(C)NC(=O)N(C)C[C@@H]1Oc2ccc(NC(=O)C3CC3)cc2CC(=O)N([C@H](C)CO)C[C@H]1C, the activity change, negative = inhibition falls from 50.5% to -3.87%.

Going from COc1ccc(Nc2ncc(C(=O)N3CCN(c4ccc(F)cc4)CC3)c3ccccc23)cc1 to Cc1ccc(Cn2ncc3c(N4CCN(c5ccc(C)cc5)CC4)ncnc32)cc1, the activity change, negative = inhibition falls from 0.701% to -19.9%.

First: COc1ccc2[nH]c3c(N4CCC(O)(c5cccc(C(F)(F)F)c5)CC4)ncnc3c2c1
Second: Cc1ccc(-n2ncc3c(N4CCN(c5ccccc5)CC4)ncnc32)c(C)c1
The activity change, negative = inhibition of the first is higher: -33.8% for the first, -35.1% for the second.

First: C[C@@H]1CN([C@@H](C)CO)C(=O)c2cccc(NS(=O)(=O)c3ccc(F)cc3)c2O[C@@H]1CN(C)Cc1ccc(C(F)(F)F)cc1
Second: C[C@@H]1CN([C@H](C)CO)C(=O)c2cccc(NS(=O)(=O)c3ccc(F)cc3)c2O[C@@H]1CN(C)Cc1ccc(C(F)(F)F)cc1
The activity change, negative = inhibition of the first is lower: -35.8% for the first, -28.7% for the second.

First: Cc1noc(C)c1S(=O)(=O)Nc1cccc2c1O[C@H](CN(C)Cc1ccc(C(F)(F)F)cc1)[C@H](C)CN([C@H](C)CO)C2=O
Second: C[C@H]1CN([C@@H](C)CO)C(=O)c2cccc(NC(=O)Nc3ccc(C(F)(F)F)cc3)c2O[C@H]1CN(C)S(=O)(=O)c1ccccc1
The activity change, negative = inhibition of the first is higher: 36.8% for the first, -14.4% for the second.

First: COc1ccc(CCNC(=O)COC(=O)c2cccn2C)cc1
Second: CCCc1cc(C(=O)NCc2ccc(OC)cc2)no1
The activity change, negative = inhibition of the first is lower: -11.1% for the first, 14.3% for the second.

Going from O=S(=O)(NCC[C@@H]1CC[C@@H](NS(=O)(=O)c2ccccc2Cl)[C@H](CO)O1)c1ccc(Cl)cc1 to O=C(Nc1cccc(F)c1)N[C@H]1CC[C@@H](CCNS(=O)(=O)c2cccc(Cl)c2)O[C@H]1CO, the activity change, negative = inhibition falls from 68.7% to 15.8%.

First: Cc1ccc2c(C)nc(Nc3nc(CSc4nnnn4-c4ccccc4)cc(=O)[nH]3)nc2c1
Second: Cc1[nH]c2ccccc2c1/C=N\NC(=O)c1ccccc1Cl
The activity change, negative = inhibition of the first is lower: -21.8% for the first, 8.5% for the second.

Compared with CC(NC(=O)c1ccccc1NC(=O)CN1CCc2ccccc2C1)c1ccccc1 (stereo not drawn), O=C(NCc1ccccc1)[C@@H]1CCCN1C(=O)[C@@H]1CCCN1C(=O)c1cccc2ccccc12 is lower in activity change, negative = inhibition: -3.06% for the first, -3.32% for the second.

First: Cc1ccc(NC(=O)c2ccc(OCC3CCCO3)cc2)cc1Cl (stereo not drawn)
Second: Cc1ccc(NS(=O)(=O)c2cc(C(=O)N(C)C3CCN(C)CC3)ccc2Cl)cc1Cl
The activity change, negative = inhibition of the first is lower: -7.89% for the first, 81.1% for the second.

Compared with O=C1c2cccnc2C(Nc2ccc(S(=O)(=O)N3CCCCC3)cc2)N1Cc1ccccc1 (stereo not drawn), O=C1c2cccnc2C(Nc2ccc(S(=O)(=O)N3CCCCCC3)cc2)N1Cc1ccccc1 (stereo not drawn) is lower in activity change, negative = inhibition: 6.27% for the first, -20.4% for the second.

Compared with Cc1noc(C)c1S(=O)(=O)N(C)C[C@H]1Oc2ccc(NC(=O)Nc3ccccc3)cc2CC(=O)N([C@H](C)CO)C[C@H]1C, Cc1ccc(S(=O)(=O)N(C)C[C@@H]2Oc3ccc(NS(=O)(=O)c4c(C)noc4C)cc3CC(=O)N([C@H](C)CO)C[C@@H]2C)cc1 is lower in activity change, negative = inhibition: 14.5% for the first, -10.8% for the second.

First: CCNC(=O)C[C@@H]1CC[C@@H]2[C@H](COC[C@@H](O)CN2C(=O)c2ccccn2)O1
Second: COc1cccc(CNC(=O)C[C@@H]2C=C[C@H](NC(=O)C3CCC3)[C@H](CO)O2)c1
The activity change, negative = inhibition of the first is higher: 66.2% for the first, 64% for the second.

Going from CC(C)NC(=O)N(C)C[C@@H]1Oc2ccc(NC(=O)C3CC3)cc2CC(=O)N([C@@H](C)CO)C[C@@H]1C to C[C@@H]1CN([C@@H](C)CO)C(=O)Cc2cc(NC(=O)NC3CCCCC3)ccc2O[C@@H]1CN(C)S(=O)(=O)c1ccc(Cl)cc1, the activity change, negative = inhibition falls from -3.66% to -18.9%.

Compared with Nc1ncn([C@H]2C[C@H](O)[C@@H](CO)O2)c(=O)n1, O=c1[nH]c(=O)n([C@H]2C[C@H](O)[C@@H](CO)O2)cc1F is lower in activity change, negative = inhibition: 8.34% for the first, -10.2% for the second.

Going from Nc1nc2c(ncn2[C@@H]2O[C@H](C(=O)NCC(c3ccccc3)c3ccccc3)[C@@H](O)[C@H]2O)c(=O)[nH]1 to C[C@@H]1CN([C@H](C)CO)C(=O)c2cc(NC(=O)Nc3ccccc3)ccc2O[C@@H]1CN(C)S(=O)(=O)c1ccccc1, the activity change, negative = inhibition rises from 19.5% to 138%.

Going from C[C@@H]1CN([C@H](C)CO)C(=O)c2cccc(NS(=O)(=O)c3cn(C)cn3)c2O[C@H]1CN(C)C(=O)Nc1ccc(F)cc1 to C[C@H](CO)N1C[C@H](C)[C@@H](CN(C)S(=O)(=O)c2ccc(F)cc2)Oc2ccc(NS(=O)(=O)c3cn(C)cn3)cc2CC1=O, the activity change, negative = inhibition rises from 0.184% to 35.3%.

Compared with O=C(CC1C(=O)NCCN1Cc1cccc(F)c1)NC1CCCCC1 (stereo not drawn), CCN(CCn1cccn1)C(=O)CC1C(=O)NCCN1CCc1ccccc1 (stereo not drawn) is lower in activity change, negative = inhibition: 73.6% for the first, 27.6% for the second.

Going from CCCCNC(=O)C[C@H]1C[C@@]2(C(=O)OC)C(=C[C@H](C(C)(C)C)O[C@@H]2C)N(Cc2ccc3c(c2)OCO3)C1=O to COC(=O)[C@]12CCCCC=C1N(Cc1ccco1)C(=O)[C@H](CC(=O)NCCc1ccccc1OC)C2, the activity change, negative = inhibition rises from 26.7% to 99.6%.

Going from COc1ccc(NS(=O)(=O)c2cccc(C(=O)NNC(=O)CNC(=O)c3ccc(C)cc3)c2)cc1 to C[C@@H]1CN([C@@H](C)CO)C(=O)c2cc(NS(=O)(=O)c3ccccc3)ccc2O[C@H]1CN(C)Cc1ccc(Oc2ccccc2)cc1, the activity change, negative = inhibition rises from 3.44% to 132%.

First: CCOC(=O)[C@@H]1[C@H]2COc3cc(OC)ccc3[C@H]2N2C(=O)N(c3cccc(F)c3)C(=O)[C@@]12C
Second: C[C@@]12C(=O)N(Cc3ccc(F)cc3)CC(=O)N1[C@H]1c3cc(Cl)ccc3OC[C@@H]1[C@@H]2c1ccccc1
The activity change, negative = inhibition of the first is higher: 236% for the first, 19.5% for the second.

Compared with CCN(CC)S(=O)(=O)c1ccc(NC(=O)Nc2cccc(C(F)(F)F)c2)cc1, CCc1nnc(NC(=O)[C@@H](NC(=O)c2cccc(S(=O)(=O)N(CC)CC)c2)C(C)C)s1 is higher in activity change, negative = inhibition: -121% for the first, 52.6% for the second.

Going from O=C(NCc1ccco1)c1ccc(Cn2c(=O)c3ccccc3n(Cc3cccc(F)c3)c2=O)cc1 to C[C@@H]1CN([C@@H](C)CO)C(=O)c2cc(NC(=O)c3ccccc3)ccc2O[C@@H](C)CCCCO[C@H]1CN(C)Cc1ccc(C(=O)O)cc1, the activity change, negative = inhibition rises from 15.9% to 52.2%.

First: CCCCCn1c(C(C)NC(=O)CCC)nc2ccccc21 (stereo not drawn)
Second: CC(C)OCCCn1c(=S)[nH]c2ccc(N3CCOCC3)cc2c1=O
The activity change, negative = inhibition of the first is higher: -19.3% for the first, -27.3% for the second.

Going from COc1cc2c(c(OC)c1OC)[C@@]1(c3ccccc3)CCCC[C@H]1[C@@H]2NC(=O)C(F)(F)F to C[C@H](CO)N1C[C@H](C)[C@H](CN(C)S(=O)(=O)c2ccccc2)Oc2ccc(NS(=O)(=O)c3ccc(F)cc3)cc2CC1=O, the activity change, negative = inhibition rises from -28.2% to 10.2%.

Going from CCN(c1nc(N)c(C(=O)N=C(N)N)nc1Cl)C(C)C to Cc1cc(C)nc(/N=C(\N)Nc2ccc(CC(=O)OC(C)C)cc2)n1, the activity change, negative = inhibition rises from -8.55% to 39.8%.

Compared with Cc1cc(C(=O)N2CCC(C(=O)O)CC2)c(C(F)(F)F)o1, CCNc1ncnc2c1cnn2C1CCCO1 (stereo not drawn) is lower in activity change, negative = inhibition: -10.2% for the first, -11.7% for the second.

Going from COc1ccc(CN(C)C[C@@H]2Oc3ccc(NC(=O)Nc4ccc(OC)cc4)cc3C(=O)N([C@H](C)CO)C[C@@H]2C)cc1 to C[C@@H]1CN([C@@H](C)CO)C(=O)c2cc(NC(=O)c3ccncc3)ccc2O[C@H]1CN(C)Cc1ccncc1, the activity change, negative = inhibition falls from 64% to 56.3%.

Going from C[C@@H]1CN([C@@H](C)CO)C(=O)c2cc(NC(=O)c3ccncc3)ccc2O[C@@H]1CN(C)Cc1ccncc1 to CN(C[C@H](Cc1ccccc1)N(C[C@H](c1ccccc1)N(CCc1ccccc1)N=O)N=O)N=O, the activity change, negative = inhibition falls from 34.4% to -5.55%.

With C[C@H](CO)N1C[C@H](C)[C@@H](CN(C)Cc2ccncc2)Oc2cc(C3=CCCCC3)ccc2S1(=O)=O the activity change, negative = inhibition was 57.2% [at 15 µM].

O=S(=O)(NCC[C@H]1CC[C@H](NS(=O)(=O)c2ccccc2Cl)[C@H](CO)O1)c1ccc(Cl)cc1 showed an activity change, negative = inhibition of 67.6% [at 30 µM].

Compared with CCOC(=O)[C@]12CCC=C1N(Cc1ccc3c(c1)OCO3)C(=O)[C@H](CC(=O)NCC13CC4CC(CC(C4)C1)C3)C2, O=C(C1CCCCC1)N1CCCC(c2nc3c(nnn3Cc3ccccc3)c(=O)[nH]2)C1 (stereo not drawn) is lower in activity change, negative = inhibition: 17.3% [at 16 µM] for the first, -8.09% [at 16 µM] for the second.

Work on Cc1ccc(S(=O)(=O)Nc2ccc3c(c2)C(=O)N([C@H](C)CO)C[C@@H](C)[C@H](CN(C)S(=O)(=O)c2ccc(F)cc2)O3)cc1 yielded an activity change, negative = inhibition of -22.9% [at 16 µM].

Molecule Cc1ccc(S(=O)(=O)Nc2ccc3c(c2)CC(=O)N([C@@H](C)CO)C[C@H](C)[C@@H](CN(C)Cc2ccc(-c4ccccc4)cc2)O3)cc1 has an activity change, negative = inhibition of 215% [at 18 µM].
